# Bioassay records (PubChem)
# DT40 TDP1 CPT = growth inhibition of DT40 Tdp1-/-;hTDP1 cells with camptothecin (screen for TDP1 inhibitors); chicken DT40 Tdp1-/-;hTDP1 cells + 20 nM CPT, ATP luminescence, 48 h; Potency, µM (top dose mostly 46.2 µM), without a hit: top-dose activity change, negative = growth inhibition, hits mostly inhibitors; 420,000 tested, 12% active; AID 686979; also: % is scaled to controls: 0 for no effect and ±100 for the full control effect; nearly all actives have a fitted effect of over 55% in size
#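 Chicken DT40 Tdp1-/- cells complemented with human TDP1, 400 cells/well, exposed to compounds plus 20 nM camptothecin for at least 48 h at 37 C; viability read as ATP content by CellTiter-Glo luminescence.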
# ATXN2 expr inh = inhibitors of ATXN2 expression; HEK-293 ATXN2-luciferase reporter, luminescence, 24 h; Potency, µM (series often up to 57 µM), without a hit: at the top dose activity change, negative = inhibition, hits mostly inhibitors; 360,000 tested, 0.72% active; also: % is scaled to controls: 0 for no effect and ±100 for the full control effect; nearly all actives have a fitted effect of over 55% in size
#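 ATXN2-luciferase reporter cells (luciferase flanked by upstream and downstream ATXN2 gene portions) were treated 24 h at 37 °C with compounds at up to 57 uM. SteadyGlo luminescence gave expression; GF-AFC fluorescence gave viability.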
# TGFb SMAD3 inh = TGF-b pathway inhibition; HepG2 CAGA-GFP TGF-b/SMAD3 reporter, GFP fluorescence, 18 h; TGF-beta stimulated, 500 pg/mL final; 410,000 tested, 1.2% active; Potency, µM (top dose mostly 46.1 µM), inactives show at the highest dose activity, negative = inhibition, usual class: inhibitors; also: % is scaled to controls: 0 for no effect and ±100 for the full control effect; nearly all actives have a fitted effect of over 65% in size
#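 Using HEPG2 CAGA-GFP reporter cells at 1000 cells/well, we pinned test compounds, stimulated with recombinant TGF-beta (500 pg/mL final) and measured total well GFP after 18 h.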
# TDP1 cell noCPT = qHTS for Inhibitors of human tyrosyl-DNA phosphodiesterase 1 (TDP1): qHTS in cells in absence of CPT; Potency, µM (doses to about 46.2 µM), for the others: at the highest dose activity change, negative = growth inhibition, hits mostly inhibitors; DT40 Tdp1-/- hTDP1 cells, no CPT, ATP luminescence, 48 h; 420,000 tested, 15% active; also: % is scaled to controls: 0 for no effect and ±100 for the full control effect; nearly all actives have a fitted effect of over 55% in size
#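 Chicken DT40 Tdp1-/- cells stably complemented with human TDP1 were seeded at 400 cells/well with DMSO in place of 20 nM camptothecin. After compound pinning, cells grew at least 48 hr at 37 °C; viability read by CellTiter-Glo luminescence.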
# HepG2 tox = kills HepG2 cells in TGF-b inhibitor counter-screen. Potency, µM (series often up to 46.1 µM), inactives show at the highest dose activity change, negative = cytotoxicity, most hits filed as cytotoxic. HepG2 CAGA-GFP viability, ATP luminescence, 18 h. 410,000 tested, 0.76% active. AID 588856
#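 HepG2 CAGA-GFP cells (1000/well, DMEM with 1% FBS) received compound, then TGF-beta at 500 pg/mL final, and were incubated 18 hours at 37 degrees C. Viability was read by CellTiter-Glo luminescence. Media-only wells were set as complete cell-killing and DMSO as no toxicity.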
# S2 tox = viability counter-screen for ATXN expression inhibitors. S2 cells (HEK-293 line with an ATXN2-luciferase reporter) viability, CellTiter-Fluor protease fluorescence, 24 h. Potency, µM (titrated, usually from 56.7 µM), most hits filed as cytotoxic. 400,000 tested, 0.49% active; also: nearly all actives have a fitted effect of over 40% in size
# Active calls of the source: *; i = inactive; u = inconclusive; x = no result shown. Hits are enriched below; roughly 17% of the tested compounds scored in any of these assays. Calls follow the shape of the dose curve; as a rule, active = well fitted curve in the direction sought with a large enough effect; inconclusive = small, poorly fitted or top-dose-only effect, or another doubt; inactive = no such curve, though single readings can be large; an effect the other way counts as inactive or inconclusive. Potency is read from the fitted curve at half-maximal effect.
SMILES,DT40 TDP1 CPT,ATXN2 expr inh,TGFb SMAD3 inh,TDP1 cell noCPT,HepG2 tox,S2 tox
COc1cccc(C(O)c2nc(-c3ccc4ccccc4c3)cs2)c1 (centres undefined),u,35%,-20%,-29%,-31%,i
Cc1cc(C)cc(OCC(=O)N(Cc2cccs2)c2ccc(Cl)cc2)c1,u,-19%,u,u,-21%,i
CCOC(=O)c1cnc2ccc(OC)cc2c1Nc1ccc(N2CCN(C)CC2)cc1,23µM*,u,u,21µM*,-20%,i
N#C/C(=C/c1ccc(OC(=O)c2ccc(Br)s2)cc1)c1nc2ccccc2[nH]1,u,7%,31%,23µM*,3%,i
COc1ccc(-n2c(N3CCN(C)CC3)nc3sc4c(c3c2=O)CCCCC4)cc1,23µM*,u,1%,15µM*,3%,i
N/C(=N\OC(=O)c1ccccc1)c1ccccn1,-7%,u,3%,-20%,-49%,i
O=CNc1cc(-c2ccccc2Oc2ccccc2)cn2c(-c3ccc(F)cc3)cnc12,u,u,u,10µM*,-22%,i
Cc1cccc2cc(CN(C(=O)c3ccc(-c4ccc(F)cc4)cc3)C3CC3)c(N3CCC(O)CC3)nc12,u,x,x,23µM*,x,i
Cc1c(C(=O)NNc2cc(=O)n(C)c(=O)n2C)cccc1[N+](=O)[O-],u,-12%,4%,6%,-4%,i
CCOC(=O)Cc1[nH]nc2c1C(C1C=CCCC1)C(C#N)=C(N)O2 (centres undefined),u,-8%,u,23µM*,20µM*,i
Cc1ccccc1NC(=O)CN1C(=O)COc2ccc(Cl)cc21,u,4%,u,0%,6%,i
O=C(NCCc1ccc(Cl)cc1)c1ccc(CS(=O)(=O)Cc2ccccc2F)o1,u,u,-28%,21µM*,1%,20µM*
COc1cc(CNc2ncnc3c2ncn3[C@H]2CN(Cc3ccncc3)C[C@@H](CO)O2)cc(OC)c1OC,13µM*,-4%,3%,13µM*,-6%,i
COc1ccc(CNC(=O)c2ccc3c(c2)N(Cc2ccc(C)cc2)CCS3)cc1,u,6%,-11%,u,-13%,i
CC(C)C[C@H]1COc2cc(Br)ccc2S(=O)(=O)N1,-16%,-5%,-4%,u,-15%,u
COc1ccccc1Nc1cc(C(=O)NCc2cccnc2)c2ccccc2n1,1%,13%,12%,u,12%,i
CC(=O)Nc1ccc(-c2csc(Nc3ccc(Cl)cn3)n2)cc1,u,-30%,u,u,-25%,i
CCOc1ccccc1NC(=O)C(=O)NCCc1sc2nc(-c3ccc(OC)cc3)nn2c1C,u,x,-7%,u,-14%,x
CC(Sc1ncnc2sc(-c3ccccc3)cc12)C(=O)NCC1CCCO1 (centres undefined),u,5%,5%,23µM*,-15%,i
COc1ccc(N2C(=O)CC(Sc3nc(C)c4c(n3)CCCC4)C2=O)cc1 (centres undefined),18µM*,-16%,14%,23µM*,-20%,i
NCC1OC(n2cnc3c(N)ncnc32)CC1O (centres undefined),-7%,-20%,-3%,-19%,-15%,i
N#C/C(=C\c1cccnc1)c1nc2ccccc2[nH]1,u,7%,8%,5.8µM*,6%,x
O=C(NN=Cc1ccccc1)C(Oc1ccccc1)c1ccccc1 (centres undefined),u,-15%,-19%,u,-23%,i
CCNC(=S)Nc1ccc2c(c1)c(=O)n(C)n2-c1ccc(C(C)(C)C)cc1,26µM*,-16%,u,u,-7%,i
Cc1ccc2nc(-c3cccnc3)c(Nc3ccc(C(C)C)cc3)n2c1,-25%,14%,2%,-5%,2%,i
SMILES,DT40 TDP1 CPT,ATXN2 expr inh,TGFb SMAD3 inh,TDP1 cell noCPT,HepG2 tox,S2 tox
CCCCc1c(C)nn(-c2nnc3c4ccccc4n(C)c3n2)c1C,23µM*,26%,-26%,23µM*,-11%,i
CC1(C)CC(=O)C=C(c2ccc(-c3ccc(OC(F)(F)F)cc3)cc2)C1=O,16µM*,u,5%,10µM*,-39%,u
Cc1nc(C)c(C(=O)OCC(=O)Nc2ccc(C)c(C)c2)s1,-17%,x,-20%,u,1%,i
COC(=O)c1ccc(COC(=O)c2ccc(C)c(S(=O)(=O)N3CCCCC3)c2)cc1,29µM*,24%,-9%,u,-9%,i
CCCN(CCC)C(=O)C1CCN(c2cc(C)nc3c(-c4ccc(OC)c(OC)c4)c(C)nn23)CC1,18µM*,-6%,9%,16µM*,-28%,i
Cc1ccc(-c2c[n+](CC(=O)c3cccs3)c3n2CCC3)cc1,3.7µM*,-19%,u,3.3µM*,8%,i
CC(=O)NCCNc1ccnc(-c2ccccc2C(F)(F)F)n1,-4%,x,x,19%,x,x
COCC(=O)N1CCC2(CC1)CN(c1ccccc1)C2,u,x,x,-17%,x,x
Cc1cc2nn(-c3ccc(F)cc3)nc2cc1NC(=O)c1cccc2c(Cl)cccc12,2.9µM*,16%,1%,u,-5%,i
O=S(=O)(c1ccccc1)N1CN(c2ccc(F)cc2F)c2nc3ccccc3nc21,u,6%,-3%,26µM*,-2%,i
Cc1nc(SCC(=O)Nc2ccccc2Cl)cc(-c2ccccc2)n1,-5%,x,0%,-18%,-1%,x
O=C(Nc1ccc(S(=O)(=O)N2CCOCC2)cc1)c1cc(S(=O)(=O)N2CCOCC2)ccc1Cl,18µM*,-12%,-11%,u,3%,i
Cc1ccc(-n2c(N)c(C(=O)Nc3c(C)n(C)n(-c4ccccc4)c3=O)c3nc4ccccc4nc32)cc1,u,30µM*,15%,u,3%,x
O=C(/C=C/c1cccc2ccccc12)NCCC1=CCCCC1,2%,35%,16%,u,4%,i
CCC(c1nnc(SCC(=O)N(C)c2ccccc2)n1Cc1ccccc1)N(C)C (centres undefined),7%,-4%,u,-19%,0%,i
Cn1ccc2c(/C=C/c3ccc(F)cc3)cc3c(c21)C1CCC3C1 (centres undefined),-16%,-14%,-35%,u,1%,i
